Screens from PubChem.
A selection: hits, their analogues and other compounds. The true share with any hit is near 19%.
TDP1 cell noCPT = qHTS for Inhibitors of human tyrosyl-DNA phosphodiesterase 1 (TDP1): qHTS in cells in absence of CPT; DT40 Tdp1-/- hTDP1 cells, no CPT, ATP luminescence, 48 h; Potency, µM (top dose mostly 46.2 µM), for inactives: at the highest dose activity change, negative = growth inhibition, actives largely listed as inhibitors; 420,000 compounds, 15% hits; AID 686978, 2013; further: potency means the concentration at half of the fitted maximal effect; nearly all actives have a fitted effect of over 55% in size
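DT40 Tdp1-/-;hTDP1 cells, no CPT (DMSO vehicle only), 400 cells/well; compounds pin-transferred; ≥48 hr, 37 °C; CellTiter-Glo 30 min RT dark, luminescence read.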
TDP1 cell CPT = growth inhibition of DT40 Tdp1-/-;hTDP1 cells with camptothecin (screen for TDP1 inhibitors); chicken DT40 Tdp1-/-;hTDP1 cells + 20 nM CPT, ATP luminescence, 48 h; Potency, µM (series often up to 46.2 µM), for the others: at the highest dose activity change, negative = growth inhibition, hits mostly inhibitors; 420,000 compounds, 12% hits; further: potency means the concentration at half of the fitted maximal effect; nearly all actives have a fitted effect of over 55% in size
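Cell growth measured by CellTiter-Glo luminescence after a minimum 48 h, 37 C compound exposure with 20 nM CPT in Tdp1-knockout DT40 cells stably expressing hTDP1, seeded 400/well; qHTS titration format.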
ELG1 DNA repair = blocks ELG1-dependent DNA repair in HEK293T cells. HEK293T ELG1-luciferase reporter, luminescence, 16 h; DNA damage induced by 5-fluorouridine. Potency, µM (highest dose often 46.1 µM), for inactives: at the highest dose activity change, negative = inhibition, usual class: inhibitors. 330,000 compounds, 2.3% hits. AID 504467; further: potency means the concentration at half of the fitted maximal effect; nearly all actives have a fitted effect of over 55% in size
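Luminescence from the luciferase reporter, measured 30 min after ONE-Glo reagent at room temperature, was the read-out. Beforehand, 2,000 cells per well were exposed for 16 hr at 37 °C to 5-fluorouridine together with compound or vehicle.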
IL1B secr inh = inflammasome signaling inhibition, IL-1 beta readout. THP-1 LPS/ATP IL-1B secretion, AlphaLISA, 16 h; hits give low values. 360,000 compounds, 4.7% hits. activity change, % at 57.5 µM; in the data active means activity change below about -50%; inconclusive means mostly about -30% to -49%
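Secreted IL-1B measured by AlphaLISA bead assay after 16 h compound exposure of THP-1 cells; compounds (final up to 57.5 uM) added 1 h before LPS (250 ng/mL) and ATP (1.25 mM) stimulation; lower signal means less secretion.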
HT1080 IDH1KD tx = toxicity to HT-1080 IDH1 knockdown cells (counter line) | Potency, µM (doses to about 46.1 µM), for inactives: at the top dose activity, negative = toxicity, hits mostly cytotoxic | 360,000 compounds, 2% hits | HT-1080 IDH1 knockdown viability, ATP luminescence, 48 h | AID 686971;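 further: potency means the concentration at half of the fitted maximal effect; 0% = DMSO wells and -100% = cell-free medium wells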
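In this qHTS, HT-1080 cells depleted of IDH1 are exposed for 48 h at 37 °C to compound titrations. Toxicity is scored from CellTiter-Glo luminescence, with DMSO as full viability and medium alone as none.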
HT1080-NT tox = kills 2HG-producing HT-1080-NT fibrosarcoma cells; Potency, µM (highest dose often 46.1 µM), inactives show at the highest dose activity, negative = less viability, hits mostly cytotoxic; 360,000 compounds, 1.6% hits; HT-1080-NT fibrosarcoma viability, CellTiter-Glo ATP luminescence, 48 h;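 further: NT is the 2HG producing partner of a matched IDH1 knockdown line; potency means the concentration at half of the fitted maximal effect; 0% = DMSO-treated cells and -100% = media-only wells without cells; nearly all actives have a fitted effect of over 55% in size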
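HT-1080-NT; 750 cells/well; 5% FBS RPMI; 48 h compound, 37 degrees C; CellTiter-Glo luminescence; curve fitting and curve-class assignment.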
* = called active by the depositor; ? = inconclusive; nt = not tested or not shown. Unless noted, the call rests on the fitted dose curve; in most records, active means well fitted curve in the direction sought with a large enough effect; inconclusive means small, poorly fitted or top-dose-only effect, or another doubt; inactive means no such curve, though single readings can be large; an effect the other way counts as inactive or inconclusive. Unless noted, on the % scale 0 is the no-effect control and ±100 the full control effect.

SMILES | TDP1 cell noCPT | TDP1 cell CPT | ELG1 DNA repair | IL1B secr inh | HT1080 IDH1KD tx | HT1080-NT tox
CCOC(=O)c1ccc(NC(=O)CCn2c(=O)c3cccn3c3cccnc32)cc1 | ? | 20.6µM* | nt | nt | nt | nt
CC(C)CNC(=O)C(=O)NCC1OCCCN1S(=O)(=O)c1cccs1 (stereo not given) | 3.9% | -0.6% | 7.9% | 30.7 | -2.9% | 0.2%
O=C(NCCc1csc(-c2ccc(F)cc2)n1)c1ccc(Br)o1 | ? | 23.1µM* | nt | nt | nt | nt
O=C(CNC(=O)C(c1ccccc1)c1ccccc1)N/N=C\c1cccc(O)c1 | -23.5% | ? | 17.2% | -17.2 | -1.7% | -5.5%
C=C1CC(Cn2cc(Br)c(=O)[nH]c2=O)(c2ccc(-c3ccccc3)cc2)OC1=O (stereo not given) | 0.0259µM* | 0.0326µM* | nt | -2.4 | 1.64µM* | 2.31µM*
CCOCCCn1c(=NC(=O)c2ccco2)c(C(=O)OCC)cc2c(=O)n3cccc(C)c3nc21 | 11.6µM* | 16.4µM* | ? | -20.1 | -1.2% | 0.3%
Cc1cc2n(n1)C(c1ccc3c(c1)OCO3)Nc1c(C)cccc1-2 (stereo not given) | 20.2% | -0.4% | -0.5% | -1.5 | -0.2% | -4.6%
CC(C)CC(=O)Nc1ccc(C(=O)NNC(=S)NC(=O)C2CCCCC2)cc1 | 16.4µM* | 14.6µM* | 2.9% | 29.5 | ? | 7.94µM*
C[C@@H]1CN([C@@H](C)CO)C(=O)CCCn2nncc2CO[C@H]1CN(C)C(=O)OCc1ccccc1 | -12.3% | 0.6% | nt | 29.7 | 6.6% | 11.4%
O=C1c2ccccc2C(Nc2ccc3c(c2)OCCO3)N1c1ccc(Cl)cn1 (stereo not given) | 16.4µM* | ? | 21.4% | 18.6 | -3.6% | -5.0%
CCCn1c(C)cc(C(=O)COc2ccc(C)nc2[N+](=O)[O-])c1C | ? | ? | ? | 18.1 | 2.7% | 6.6%
O=C(Nc1ccc2nc(SCc3ccccc3)sc2c1)c1ccccc1F | 13µM* | 16.4µM* | nt | nt | nt | nt
CCOc1ccc(CCN2C(=S)N([C@@H](CC(C)C)CN3CCCC3CN3C(=S)NC[C@@H]3CC(C)C)C[C@@H]2Cc2ccccc2)cc1 (stereo not given in full) | 18.4µM* | 16.4µM* | nt | 15.3 | 3.5% | -0.8%
CCOC(=O)c1sc(Nc2ccc(C)cc2C)nc1C | 15.8µM* | ? | 0.5% | -17.1 | -5.3% | -12.0%
COc1ccc(Nc2nnc(SCC(=O)Nc3ccc4[nH]c(=O)[nH]c4c3)s2)cc1 | -13.6% | 2.0% | 5.5% | -2.7 | -5.6% | 0.0%
Cc1ccc(C(O)(C(=O)NNS(=O)(=O)c2ccc(C)cc2)c2ccc(C)cc2)cc1 | -19.7% | 8.7% | -2.7% | -52.6* | 0.8% | -3.4%
O=C(c1cc(S(=O)(=O)N2CCCC2)c[nH]1)N1CCN(c2cccc(Cl)c2)CC1 | -64.8% | ? | nt | nt | nt | nt
Cn1cnc2ncnn2c1=S | -6.0% | 1.6% | nt | 6.2 | -0.8% | -0.3%
Cc1cc2nc(NC(=O)C3(C)CCCN(C(C)C)C3)[nH]c2cc1C (stereo not given) | 8.4% | -4.1% | nt | 25.8 | -16.9% | -19.5%
COc1ccc(OC)c(NC(=O)COC(=O)c2cc3c(s2)CCC3)c1 | 2.8% | -28.7% | 22.8% | 60.5 | ? | ?
Cc1noc(C)c1-c1nccc(Nc2ccc(F)cc2)n1 | -8.8% | -4.2% | nt | nt | nt | nt
COc1ccccc1N1CCN(C(=O)/C=C/c2cccs2)CC1 | ? | ? | 29.0% | -9.4 | 7.6% | 4.0%
CN1CCN(CC(=O)Nc2sc3c(c2C(=O)Nc2ccccc2)CCCC3)CC1 | ? | ? | 15.4% | ? | ? | -23.1%
Cc1cc(Nc2ccccc2O)c2ccccc2n1 | ? | ? | -1.8% | -63.0* | -0.3% | -25.4%
CCN(CC(=O)Nc1ccc(OC)cc1)C(=O)Cc1ccc(OC)c(S(=O)(=O)N2CCOCC2)c1 | -17.3% | -7.0% | 21.2% | -6.3 | -0.1% | 1.0%
SMILES | TDP1 cell noCPT | TDP1 cell CPT | ELG1 DNA repair | IL1B secr inh | HT1080 IDH1KD tx | HT1080-NT tox
CCC1CN(C(=O)N2CCC(C(=O)NCc3ccc(OC)cc3OC)CC2)c2ccccc2O1 (stereo not given) | -27.7% | ? | ? | -15.8 | -4.6% | 0.6%
COc1cc(OC)cc(C(=O)Nc2ccn(C)n2)c1 | -3.5% | -5.4% | 9.3% | -10.5 | 23.3% | 6.7%
COc1ccc(-c2csc(-c3ccccc3)n2)c(OC)c1 | -7.9% | -2.6% | ? | -4.2 | -11.5% | -5.5%
O=C(CCC(=O)Nc1ccc(Br)cc1)N/N=C/c1cc([N+](=O)[O-])ccc1O | ? | 23.1µM* | 9.2µM* | 113.0 | 3.1% | -14.8%
NNC(=O)C(=O)NCCCN1CCOCC1 | -6.1% | 5.4% | -10.0% | 16.8 | 0.7% | 18.4%
O=C(CCn1c(=O)c2cccn2c2cccnc21)N1CCN(c2ccc(F)cc2)CC1 | 16.4µM* | 14.6µM* | nt | nt | nt | nt
O=C(Nc1cccc(Cl)c1)Nc1cc(S(=O)(=O)N2CCOCC2)ccc1N1CCCC1 | 23.1µM* | 14.6µM* | -18.8% | -60.1* | -2.4% | -11.3%
COc1ccccc1CCC(=O)NNC(=O)Cn1nc(C)cc1C | 0.4% | 5.5% | nt | -5.5 | 11.2% | 3.7%
C=CCC(C(=O)NC(C)c1ccccc1)C(=O)NC(C)c1ccccc1 (stereo not given) | -27.8% | ? | 4.0% | 9.4 | 19.8% | 13.4%
COCCN(CC(=O)NCC1CCCO1)C(=O)CCC(=O)Nc1ccccn1 (stereo not given) | 23.1µM* | 13µM* | 1.5% | -8.6 | 0.0% | 19.2%
Cc1nc(C)c(CC(=O)N2CCOc3ccc(CN4CCN(c5ccccn5)CC4)cc3C2)s1 | 7.31µM* | ? | nt | nt | nt | nt
CCOc1ccc(C(=O)NCCc2sc(-c3cccc(F)c3)nc2C)cc1OCC | ? | 18.4µM* | nt | nt | nt | nt
Cc1ccc(O)c(C(=O)c2cnc3c(c2)COc2ccc(C)cc2-3)c1 | ? | ? | ? | -1.4 | -3.8% | -5.9%
